From PubChem BioAssay AID1159580 (chemical genetic matrix, 2015)
Hit rate of the full screen: of about 5,500 compounds, about 2,000 (36%) were called active. About 18% were inconclusive and are not listed. Rule as the data show it: active = normalized growth mostly below about 0.91 (no sharp cut-off); inconclusive = no clear call, values can overlap the other calls; inactive = mostly above about 0.92. This is one part of the list.

Test: chemical genetic growth profiling, strain panel (AID 1159580);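 also: tested at 20 µM; growth read once vehicle control cultures reached saturation at 30 °C; 1 = growth at the plate median or of vehicle wells; lower values mean less growth of the strain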
Conditions: S. cerevisiae deletion strains, growth OD

Measured: normalized growth

O=c1c2ccccc2nc2n1CCc1c-2[nH]c2ccccc12
inactive: locus YAL013W, strain DEP1, active compounds read low 1.02 | locus YAL040C, strain CLN3, active compounds read low 0.981 | locus YCL061C, strain MRC1 (second series), active compounds read low 1.01 | locus YDR150W, strain NUM1, active compounds read low 1.01 | locus YDR363W, strain ESC2, active compounds read low 1.02 | locus YER002W, strain NOP16, active compounds read low 0.996 | locus YGR078C, strain PAC10, active compounds read low 1 | locus YJR075W, strain HOC1, active compounds read low 1.02 | locus YMR263W, strain SAP30, active compounds read low 1.01 | locus YMR307W, strain GAS1, active compounds read low 0.999 | locus YNL128W, strain TEP1, active compounds read low 0.964 | locus YNL153C, strain GIM3, active compounds read low 0.928 | locus YNL175C, strain NOP13, active compounds read low 0.945 | locus YNL197C, strain WHI3, active compounds read low 0.97 | locus YNL224C, strain SQS1, active compounds read low 0.982 | locus YNL322C, strain KRE1, active compounds read low 1.02 | locus YOR083W, strain WHI5 (second series), active compounds read low 0.906 | locus YPL055C, strain LGE1, active compounds read low 1.02 | locus YPL241C, strain CIN2, active compounds read low 1
